# From PMC11062922 (Nature Chemical Biology, 2023)
# Experiments:
# Parameters in all cases: species or system human, MV4-11 + K-562 + COLO205 + SK-N-BE2 + OVCAR-8
# Conditions in all cases: read-out: apparent Kd; compound concentrations:100 nM and 1000 nM (sheet 'Samples'); n = 1
# ADCK1 = tested on: ADCK1
# AKT1 = tested on: AKT1
# ATR = tested on: ATR
# AURKA = tested on: AURKA
# BTK = tested on: BTK
# CDK9 = tested on: CDK9
# CLK1 = tested on: CLK1
# CLK4 = tested on: CLK4
# CSNK1A1 = tested on: CSNK1A1
# CSNK1E = tested on: CSNK1E
# CSNK1G1 = tested on: CSNK1G1
# CSNK1G3 = tested on: CSNK1G3
# DDX3X;DDX3Y = tested on: DDX3X;DDX3Y
# EPHB3 = tested on: EPHB3
# GRK6 = tested on: GRK6
# HSP90B1 = tested on: HSP90B1
# LYN = tested on: LYN
# MAP2K1 = tested on: MAP2K1
# MAP2K2 = tested on: MAP2K2
# MAPK1 = tested on: MAPK1
# MAPK3 = tested on: MAPK3
# MCM5 = tested on: MCM5
# MET = tested on: MET
# OPA1 = tested on: OPA1
# PHKG2 = tested on: PHKG2
# PI4KA = tested on: PI4KA
# PI4KB = tested on: PI4KB
# PIK3CA = tested on: PIK3CA
# PIK3CB = tested on: PIK3CB
# PIM1 = tested on: PIM1
# PIM3 = tested on: PIM3
# PRKACA = tested on: PRKACA
# PRKDC = tested on: PRKDC
# RAB14 = tested on: RAB14
# RAB5C = tested on: RAB5C
# RPS6KA3 = tested on: RPS6KA3
# RPS6KA6 = tested on: RPS6KA6
# SKIV2L2 = tested on: SKIV2L2
# SLC25A5 = tested on: SLC25A5
# T10 = tested on: T1, T10
# T1 construct: gene NAT10
# TBK1 = tested on: TBK1
# TEC = tested on: TEC
# ULK3 = tested on: ULK3
# VDAC3 = tested on: VDAC3
structure (smiles),measurement,setting,value
Cc1cnc(Nc2ccc(F)cc2Cl)nc1-c1c[nH]c(C(=O)N[C@H](CO)c2cccc(Cl)c2)c1 [Vertex11e],potency estimated from few doses,ADCK1,1210 nM
same,potency estimated from few doses,AKT1,1200 nM
same,potency estimated from few doses,ATR,890 nM
same,potency estimated from few doses,AURKA,745 nM
same,potency estimated from few doses,BTK,880 nM
same,potency estimated from few doses,CDK9,1810 nM
same,potency estimated from few doses,CLK1,1150 nM
same,potency estimated from few doses,CLK4,1250 nM
same,potency estimated from few doses,CSNK1A1,969 nM
same,potency estimated from few doses,CSNK1E,1220 nM
same,potency estimated from few doses,CSNK1G1,2060 nM
same,potency estimated from few doses,CSNK1G3,1230 nM
same,potency estimated from few doses,DDX3X;DDX3Y,1220 nM
same,potency estimated from few doses,EPHB3,2330 nM
same,potency estimated from few doses,GRK6,1290 nM
same,potency estimated from few doses,HSP90B1,1070 nM
same,potency estimated from few doses,LYN,1320 nM
same,potency estimated from few doses,MAP2K1,1350 nM
same,potency estimated from few doses,MAP2K2,1430 nM
same,potency estimated from few doses,MAPK1,44.9 nM
same,potency estimated from few doses,MAPK3,77.8 nM
same,potency estimated from few doses,MCM5,1270 nM
same,potency estimated from few doses,MET,2320 nM
same,potency estimated from few doses,OPA1,802 nM
same,potency estimated from few doses,PHKG2,2480 nM
same,potency estimated from few doses,PI4KA,1380 nM
same,potency estimated from few doses,PI4KB,59.2 nM
same,potency estimated from few doses,PIK3CA,142 nM
same,potency estimated from few doses,PIK3CB,851 nM
same,potency estimated from few doses,PIM1,939 nM
same,potency estimated from few doses,PIM3,340 nM
same,potency estimated from few doses,PRKACA,1860 nM
same,potency estimated from few doses,PRKDC,723 nM
same,potency estimated from few doses,RAB14,655 nM
same,potency estimated from few doses,RAB5C,1330 nM
same,potency estimated from few doses,RPS6KA3,1540 nM
same,potency estimated from few doses,RPS6KA6,628 nM
same,potency estimated from few doses,SKIV2L2,1590 nM
same,potency estimated from few doses,SLC25A5,1450 nM
same,potency estimated from few doses,T10,952 nM
same,potency estimated from few doses,TBK1,1290 nM
same,potency estimated from few doses,TEC,1320 nM
same,potency estimated from few doses,ULK3,1530 nM
same,potency estimated from few doses,VDAC3,1380 nM
